Only some compounds are listed: those with a hit (about 5.2% of all), similar ones and a draw of the others.
Coupling enz – qHTS Assay for Inhibitors of Fructose-1,6-bisphosphate Aldolase from Giardia Lamblia: Coupling assay counterscreen; activity change, negative = inhibition, % at 58.2 µM, hits read low; AID 2472, 2010; hit rate 0.67% among 290,000; coupling enzyme system counterscreen, AmpLite Red fluorescence; in the data active = activity change below about -30%
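Coupling enzymes only (glyceraldehyde-3-phosphate) + compound, at 57.5 uM final, 10 min RT; add substrate/coupling/AmpLite Red mix, 20 min RT; fluorescence ex 525/em 598 nm. Actives flag coupling-system interference.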
Sfp inh – qHTS Assay for Inhibitors of Bacillus subtilis Sfp phosphopantetheinyl transferase (PPTase); AID 1490, 2009; Potency, µM, most hits filed as inhibitors; Biochemical Sfp PPTase activity, qHTS; hit rate 3.5% among 310,000;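 note: the enzyme is Sfp with the accession as filed and its product quenches rhodamine fluorescence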
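Compounds were incubated with enzyme (final 15 nM) for 15 min at room temperature before substrate addition started the reaction. Fluorescence at 525 nm excitation, 598 nm emission was recorded immediately and after 30 minutes.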
Tau ThT inhib – qHTS for Inhibitors of Tau Fibril Formation, Thioflavin T Binding; Potency, µM (doses to about 57.4 µM), most hits filed as inhibitors; recombinant tau K18 P301L, heparin-induced fibrillization, ThT fluorescence; hit rate 2.1% among 270,000; Microtubule-associated protein tau (Homo sapiens), P10636; note: nearly all actives have a fitted effect of over 55% in size
Target sequence (P10636 561-689 P618L limits assumed): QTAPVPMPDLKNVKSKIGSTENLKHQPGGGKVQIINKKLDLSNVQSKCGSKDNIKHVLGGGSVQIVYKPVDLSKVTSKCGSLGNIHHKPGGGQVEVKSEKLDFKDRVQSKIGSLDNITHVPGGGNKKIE
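Aggregation was driven by heparin (20 uM final) acting on recombinant tau […] bearing P301L in 100 mM sodium acetate pH 7; fibrils were detected with Thioflavin T.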
Tau fluor cs – Counterscreen qHTS for Inhibitors of Tau Fibril Formation, Fluorescence Polarization. tau K18 P301L Alexa594 fluorescence, heparin fibrillization. Potency, µM (highest dose often 57.7 µM). hit rate 0.93% among 280,000; note: nearly all actives have a fitted effect of over 55% in size
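Human tau K18 P301L (15 uM unlabeled, 0.24 uM Alexa 594-labeled) in 100 mM sodium acetate pH 7 with 20 uM heparin, 6 hr at 37 C. ThT 30 uM added, 1 hr ambient; Alexa 594 FP and total fluorescence read at 555/632 nm.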
Tau fibril FP – qHTS for Inhibitors of Tau Fibril Formation, Fluorescence Polarization. Microtubule-associated protein tau (Homo sapiens), P10636. K18 P301L tau heparin fibrillization, Alexa594 FP, 6 h. Potency, µM (top dose mostly 57.7 µM), actives largely listed as inhibitors. hit rate 0.39% among 280,000. AID 1468, 2008; note: nearly all actives have a fitted effect of over 55% in size
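Quantitative HTS format: compounds meet 15 uM recombinant K18 P301L tau and Alexa 594-tau tracer in 100 mM sodium acetate pH 7; 20 uM heparin triggers fibrillization at 37 C over 6 hr; FP gives the signal.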
A number is an active result; . = inactive; ? = inconclusive; / = not tested or not shown; [ ] = another dose, or the depositor's remark. Unless noted, calls come from the whole dose curve; as a rule, active = well fitted curve in the direction sought with a large enough effect; inconclusive = small, poorly fitted or top-dose-only effect, or another doubt; inactive = no such curve, though single readings can be large; an effect the other way counts as inactive or inconclusive.

SMILES	Coupling enz	Sfp inh	Tau ThT inhib	Tau fluor cs	Tau fibril FP
Cc1cn(C)c(CC(=O)NCc2ccc(F)cc2)c1C(=O)O	/	/	.	.	.
Cc1cccc(NC(=O)CSc2nc3ccc(NC(=O)c4cccs4)cc3s2)c1	/	/	.	?	?
COC(=O)c1ccc(NC(=O)CC2C(=O)N(c3ccccc3)C(=O)N2Cc2cccs2)cc1 (stereo not drawn)	/	/	.	.	.
O=C(CSc1ccc(-c2ccco2)nn1)c1cccc([N+](=O)[O-])c1	.	14µM	?	.	.
Clc1ccccc1N1CCN(c2ncnc3c2c(-c2ccccc2)cn3-c2ccccc2)CC1	/	/	.	.	.
N#Cc1c(N(CCO)CCO)nc(N)c2c(N)nc3c(c12)CC(=O)N3Cc1cccs1	-31	.	16µM	?	?
Cc1ccc(CNC(=O)c2sc3nc[nH]c(=O)c3c2C)cc1	/	/	.	.	.
CC(C)CCNC(=O)c1cccc(Nc2nc3ccccc3n3nnnc23)c1	/	/	.	.	.
Cc1nc2ccccc2c(=O)[nH]1	.	.	.	.	.
O=C(/C=C/c1ccco1)c1ccccc1O	.	?	?	.	.
CCOC(=S)N/C(=N\S(=O)(=O)c1ccc(C)cc1)c1ccccc1	.	22µM	.	.	.
CCN(CC)c1ccc(/C=N/NC(=O)Nc2ccccc2)cc1	.	.	14µM	14µM[quencher]	.
O=C(O)Cc1coc2ccc3ccccc3c12	.	.	.	.	.
COc1cccc2sc(NN)nc12	.	50µM	?	28µM[quencher]	?
CCC(NC(=O)Nc1ccc(O)cc1)(C(F)(F)F)C(F)(F)F	-43	?	?	?	?
Cc1[nH]c2ccccc2c1SCC(=O)N1CCCCC1	.	.	?	?	.
O=S1(=O)N=C(Nc2nncs2)c2ccccc21	.	50µM	?	.	?
CCOc1ccccc1CNC(=O)CCn1c(=O)c2cccn2c2ccc(F)cc21	/	/	.	.	.
Cc1cccc(NC(=O)CCS(=O)(=O)c2ccc3c(c2)n(C)c(=O)c(=O)n3C)c1C	/	/	.	.	.
O=C(CN1CCCCC1)Nc1nnc(-c2ccc([N+](=O)[O-])cc2)s1	.	.	13µM	.	.
CCOc1ccc(C(C)=O)cc1N1C(=O)C2C3C=CC(C3=C(C)C)C2C1=O (stereo not drawn)	.	45µM	.	.	.
Cc1sc2c(c1C)c(=O)n(-c1ccccc1)c(=O)n2CC(=O)c1ccc(Cl)cc1	/	/	?	?	.
CCOC(=O)COn1c(=O)c(-c2ccco2)[n+]([O-])c2ccccc21	.	25.1µM	.	.	.
CC(C)(C)C(=O)Nc1cccc(C(=O)OCc2cc(=O)n3nc(C4CC4)sc3n2)c1	/	/	.	.	.
Brc1ccc2[nH]c3nc(SCCN4CCOCC4)nnc3c2c1	.	.	.	.	.
SMILES	Coupling enz	Sfp inh	Tau ThT inhib	Tau fluor cs	Tau fibril FP
O=C(Nc1cc(S(=O)(=O)N2CCOCC2)ccc1N1CCCC1)c1cccnc1Cl	.	.	.	.	.
CC1=C(C(=O)Nc2ccccc2)C(c2ccc(Cl)cc2)n2c(s/c(=C/c3cccc(OCC(=O)O)c3)c2=O)=N1 (stereo not drawn)	.	50µM	.	.	.
CN1c2ccccc2C(C)(C)C12C=Nc1c(cc(N3CCOCC3)c3ccccc13)O2 (stereo not drawn)	-65.9	.	?	?	.
Cc1ccccc1C(=O)NCc1ccc2c(c1)CCN2C(=O)c1ccc(F)cc1	/	/	.	.	.
COc1cc(/C=C2\SC(=Nc3ccccc3)N(CCc3c[nH]c4ccccc34)C2=O)ccc1OC(C)C(=O)O (stereo not drawn)	.	.	?	?	.
Cc1ccc(C(=O)Nc2nc(=O)n(C)s2)cc1	.	.	.	.	.
Cc1cc(=O)n2[nH]c(C(F)(F)F)c(-c3ccccc3)c2n1	.	.	/	/	/
COc1ccc(/C=C/c2nc(C#N)c(NCCc3ccc(OC)c(OC)c3)o2)cc1OC	/	/	?	?	.
CCOc1ccc2ncc3c(-c4cccc(OC)c4)nn(-c4ccccc4)c3c2c1	/	/	.	.	.
Cc1cccc(NC(=O)N2CC=C(c3c[nH]c4ccccc34)CC2)c1C	/	/	?	25µM[quencher]	.
Cn1c(=O)c([N+](=O)[O-])c(NCc2ccc3c(c2)OCO3)c2ccccc21	.	50µM	.	.	.
Cc1nn2c(-c3ccco3)ccnc2c1-c1ccc(F)cc1	/	/	?	.	.
Nc1ccc(Br)c2c1C(=O)c1ccccc1C2=O	.	50µM	5µM	?	.
Cn1cc(C(=O)NCCc2ccc(Cl)cc2)c(=O)c2cc(S(=O)(=O)N3CCOCC3)ccc21	/	/	.	.	.
CCC(Cc1ccccc1)NC(=O)/C=C/c1ccco1 (stereo not drawn)	.	56µM	/	/	/
S=c1[nH]nc(-c2cc(-c3ccco3)[nH]n2)n1-c1ccccc1	.	89µM	.	.	.
CCOC(=O)c1ccc(N/C=C/C(=O)C(C)(C)C)cc1	.	.	?	.	.
O=C1C2C3C=CC(C3)C2C(=O)N1/N=C/c1cc(Br)cc([N+](=O)[O-])c1O (stereo not drawn)	.	.	7.9µM	.	.
COc1cc(/C=C/C(=O)c2ccc(C)c([N+](=O)[O-])c2)cc(OC)c1O	.	.	6.3µM	?	.
Cc1cc(C)cc(N2C(=O)CC(Sc3nnnn3-c3ccccc3)C2=O)c1 (stereo not drawn)	/	.	?	.	.
O=C(CSc1nnc2scc(-c3ccccc3)n12)Nc1ccc(Cl)cc1	/	/	.	.	.
COc1ccc(/C=C/C(=O)Nc2ccc3nc4c(c(Nc5ccc(OC)c(OC)c5)c3c2)CCCC4)cc1	/	/	25µM	16µM[quencher]	.
Cc1cccc(NC(=O)Cn2c(O)c(N=NC(N)=S)c3ccccc32)c1	.	40µM	?	?	.
O=c1c2c(-c3ccco3)csc2nc(SCc2cn3cccnc3n2)n1-c1ccccc1	.	18µM	?	.	.
CC(=O)C1=C(c2ccc(Br)cc2)C(=O)c2ccccc2C1=O	-70	.	8.9µM	?	?
SMILES	Coupling enz	Sfp inh	Tau ThT inhib	Tau fluor cs	Tau fibril FP
NC(=O)c1c(/N=C/c2cccs2)sc2c1CCCC2	.	.	2.2µM	.	.
COc1ccc(S(=O)(=O)N(C(=O)c2ccco2)c2cc3sc(=O)oc3c3ccccc23)cc1	.	7.9µM	13µM	?	20µM
CCC(C)(C)n1nnnc1C(c1cc2cc(C)ccc2[nH]c1=O)N1CCCc2ccccc21 (stereo not drawn)	.	20µM	?	.	.
Cc1cccc2cc(CNCC3CCCO3)c(Cl)nc12 (stereo not drawn)	.	.	.	.	.
CCOC(=O)c1cccc(NC(=O)C(C)n2c(C)c3cnn(-c4ccccc4)c(=O)c3c2C)c1 (stereo not drawn)	/	/	.	.	.
COC1=C(Nc2ccc(C)cc2)C(=O)c2ccccc2C1=O	-32	.	8.9µM	?	?

Source: PubChem (National Center for Advancing Translational Sciences (NCATS))
